Measured values as given in PubChem BioAssay (EPA / NIEHS).
Active and inactive are the calls of the source. Rule for the calls: active = hit-call score of the fitted dose curve at least 0.9, where 1 is the maximum; inactive = score below 0.9.

Columns and labels:
[1] = read-out: Interferon-gamma inducible Protein 10 (IP10), CXCL10 (gene 3627); experiment: BSK_hDFCGF_IP10: BioMAP Diversity Plus: hDFCGF Assay for Interferon-gamma inducible Protein 10 (IP10) Biomarker Activity (AID 2283053); details: primary human foreskin fibroblasts; actives raise or lower the signal
Summary of the method: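 ELISA quantification of IP-10 after a 24 h chemical exposure of human dermal foreskin fibroblast primary cultures. Both increases and decreases versus DMSO fitted.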

[2] = read-out: Urokinase-type plasminogen activator receptor (uPAR), PLAUR (gene 5329); experiment: BSK_CASM3C_uPAR: BioMAP Diversity Plus: CASM3C Assay for Urokinase-type plasminogen activator receptor (uPAR) Biomarker Activity (AID 2283054); details: primary human coronary artery smooth muscle cells; actives raise or lower the signal;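 note: cell-surface uPAR protein level quantified by ELISA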
[3] = read-out: Vascular cell adhesion molecule 1 (VCAM1), VCAM1 (gene 7412); experiment: BSK_CASM3C_VCAM1: BioMAP Diversity Plus: CASM3C Assay for Vascular cell adhesion molecule 1 (VCAM1) Biomarker Activity (AID 2283055); details: primary human coronary artery smooth muscle cells; actives raise or lower the signal;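 note: VCAM-1 protein level quantified by ELISA on the cells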
[4] = read-out: Collagen III, COL3A1 (gene 1281); experiment: BSK_hDFCGF_CollagenIII: BioMAP Diversity Plus: hDFCGF Assay for Collagen III Biomarker Activity (AID 2283056); details: primary human foreskin fibroblasts; actives raise or lower the signal
Summary of the method: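 hDFCGF primary human dermal fibroblasts; 24 h chemical exposure; collagen III by ELISA; bidirectional curve fit vs DMSO baseline (gain or loss of signal).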

[5] = read-out: Epidermal growth factor receptor (EGFR), EGFR (gene 1956); experiment: BSK_hDFCGF_EGFR: BioMAP Diversity Plus: hDFCGF Assay for Epidermal growth factor receptor (EGFR) Biomarker Activity (AID 2283057); details: primary human foreskin fibroblasts; actives raise or lower the signal
Summary of the method: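 EGFR levels by ELISA in human dermal fibroblast cultures, 24 h post-treatment, fitted bidirectionally versus DMSO. Parallel wells stained with sulforhodamine B to detect overt cytotoxicity.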

[6] = read-out: Interleukin-8 (IL8), CXCL8 (gene 3576); experiment: BSK_hDFCGF_IL8: BioMAP Diversity Plus: hDFCGF Assay for Interleukin-8 (IL8) Biomarker Activity (AID 2283058); details: primary human foreskin fibroblasts; actives raise or lower the signal
Summary of the method: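 ELISA read-out of IL-8 from primary human foreskin fibroblast cultures taken 24 h after dosing; values are bidirectional fits relative to DMSO vehicle.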

[7] = BSK_hDFCGF_Proliferation: Cell Proliferation Assessment in the BioMAP Diversity Plus: hDFCGF Assay (AID 2283059); details: primary human foreskin fibroblasts;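 note: curves fitted for both rise and fall of signal versus DMSO baseline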
Summary of the method: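 Sub-confluent human foreskin fibroblast cultures receive test chemical […]. Relative cell number is quantified by sulforhodamine B staining (0.1%, after 10% TCA fixation) at 560 nm, with bidirectional fitting referenced to DMSO.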

[8] = read-out: Macrophage colony-stimulating factor (MCSF), CSF1 (gene 1435); experiment: BSK_hDFCGF_MCSF: BioMAP Diversity Plus: hDFCGF Assay for Macrophage colony-stimulating factor (MCSF) Biomarker Activity (AID 2283060); details: primary human foreskin fibroblasts; actives raise or lower the signal
Summary of the method: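 ELISA read-out of M-CSF in human dermal foreskin fibroblast cultures, 24 h after chemical dosing; gain or loss of signal fitted bidirectionally relative to DMSO baseline.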

[9] = BSK_hDFCGF_SRB: Viability Assessment in the BioMAP Diversity Plus: hDFCGF Assay (AID 2283061); details: primary human foreskin fibroblasts;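 note: cells exposed to compound for 24 h before the read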
Summary of the method: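 Primary human foreskin fibroblasts; 24 h post-dose; fixed 10% TCA, stained 0.1% SRB, A560 read; total protein as overt cytotoxicity measure; curves fit bidirectionally vs DMSO control.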

[10] = read-out: TIMP metallopeptidase inhibitor 1 (TIMP1), TIMP1 (gene 7076); experiment: BSK_hDFCGF_TIMP1: BioMAP Diversity Plus: hDFCGF Assay for TIMP metallopeptidase inhibitor 1 (TIMP1) Biomarker Activity (AID 2283062); details: primary human foreskin fibroblasts; actives raise or lower the signal
Summary of the method: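 ELISA readout of TIMP-1 from human dermal foreskin fibroblast cultures 24 h post-dosing. Curves were fitted in both directions against DMSO baseline, with SRB total-protein staining in parallel cultures as a cytotoxicity check.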

[11] = read-out: Monokine induced gamma interferon (MIG), CXCL9 (gene 4283); experiment: BSK_hDFCGF_MIG: BioMAP Diversity Plus: hDFCGF Assay for Monokine induced gamma interferon (MIG) Biomarker Activity (AID 2283063); details: primary human foreskin fibroblasts; actives raise or lower the signal
Summary of the method: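 Fibroblasts (human foreskin, primary) dosed, 24 h, MIG by ELISA; fit bidirectional vs DMSO.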

[12] = read-out: Matrix Metallopeptidase 1 (MMP1), MMP1 (gene 4312); experiment: BSK_hDFCGF_MMP1: BioMAP Diversity Plus: hDFCGF Assay for Matrix Metallopeptidase 1 (MMP1) Biomarker Activity (AID 2283064); details: primary human foreskin fibroblasts; actives raise or lower the signal
Summary of the method: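 ELISA read-out of MMP1 from human foreskin fibroblasts (primary skin cells), 24 h post-dose. Gain or loss of signal was fitted bidirectionally versus DMSO negative control; cytotoxicity was checked by SRB in parallel cultures.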

[13] = read-out: Vascular cell adhesion molecule 1 (VCAM1), VCAM1 (gene 7412); experiment: BSK_hDFCGF_VCAM1: BioMAP Diversity Plus: hDFCGF Assay for Vascular cell adhesion molecule 1 (VCAM1) Biomarker Activity (AID 2283065); details: primary human foreskin fibroblasts; actives raise or lower the signal;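 for AC50: VCAM-1 protein level quantified by ELISA after 24 h chemical exposure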
Summary of the method: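 ELISA read-out of VCAM-1 on human skin fibroblasts, 24 h post-dose; gain or loss of signal fitted bidirectionally against DMSO baseline.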

[14] = read-out: Plasminogen activator inhibitor-1 (PAI1), SERPINE1 (gene 5054); experiment: BSK_hDFCGF_PAI1: BioMAP Diversity Plus: hDFCGF Assay for Plasminogen activator inhibitor-1 (PAI1) Biomarker Activity (AID 2283066); details: primary human foreskin fibroblasts; actives raise or lower the signal
Summary of the method: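 PAI-1 levels in human dermal foreskin fibroblasts were quantified by ELISA 24 h after dosing, with gain or loss analysed against DMSO. Overt cytotoxicity was checked by sulforhodamine B total-protein staining in parallel cultures.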

[15] = read-out: Interferon-gamma inducible Protein 10 (IP10), CXCL10 (gene 3627); experiment: BSK_KF3CT_IP10: BioMAP Diversity Plus: KF3CT Assay for Interferon-gamma inducible Protein 10 (IP10) Biomarker Activity (AID 2283068); details: primary human keratinocytes with fibroblasts; actives raise or lower the signal
Summary of the method: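 ELISA read-out of IP-10 after 24 h chemical dosing of human skin primary co-culture (keratinocytes, foreskin fibroblasts). Gain or loss of signal relative to DMSO, bidirectional curve fit.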

[16] = BSK_KF3CT_SRB: Viability Assessment in the BioMAP Diversity Plus: KF3CT Assay (AID 2283069); details: primary human keratinocytes with fibroblasts;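 note: read 24 h after compound addition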
Summary of the method: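 SRB read-out at 560 nm (0.1% stain, TCA-fixed cells) gauges overt cytotoxicity in a human skin keratinocyte–fibroblast co-culture 24 h post-dosing. Signal change was fitted bidirectionally relative to DMSO control.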

[17] = read-out: Interleukin-1 alpha (IL1a), IL1A (gene 3552); experiment: BSK_KF3CT_IL1a: BioMAP Diversity Plus: KF3CT Assay for Interleukin-1 alpha (IL1a) Biomarker Activity (AID 2283070); details: primary human keratinocytes with fibroblasts; actives raise or lower the signal
Summary of the method: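 Primary skin co-culture (keratinocytes, foreskin fibroblasts), 24 h exposure; ELISA for IL-1a; bidirectional curve fit vs DMSO.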

[18] = read-out: TIMP metallopeptidase inhibitor 2 (TIMP2), TIMP2 (gene 7077); experiment: BSK_KF3CT_TIMP2: BioMAP Diversity Plus: KF3CT Assay for TIMP metallopeptidase inhibitor 2 (TIMP2) Biomarker Activity (AID 2283071); details: primary human keratinocytes with fibroblasts; actives raise or lower the signal
Summary of the method: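 TIMP-2 measured by ELISA at 24 h in human keratinocyte/fibroblast primary co-cultures exposed to chemicals. Both increases and decreases were fitted against DMSO. Parallel cultures were stained with SRB for total protein as an overt-cytotoxicity check.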

[19] = read-out: Transforming growth factor beta 1 (TGFb1), TGFB1 (gene 7040); experiment: BSK_KF3CT_TGFb1: BioMAP Diversity Plus: KF3CT Assay for Transforming growth factor beta 1 (TGFb1) Biomarker Activity (AID 2283072); details: primary human keratinocytes with fibroblasts; actives raise or lower the signal
Summary of the method: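 ELISA quantifies TGF-b1 at 24 h post-dose in a primary human skin co-culture of keratinocytes and fibroblasts, with gain or loss judged against DMSO. Parallel SRB total-protein staining flags overt cytotoxicity.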

Measured: AC50

CC(C)CCCCCCc1ccc(O)cc1
active: [1] 9.75 µM | [2] 31.8 µM | [3] 33.8 µM | [4] 9.95 µM | [5] 12.2 µM | [6] 11.7 µM | [7] 7.24 µM | [8] 8.61 µM | [9] 10.2 µM | [10] 11.9 µM | [11] 8.13 µM | [12] 9.57 µM | [13] 9.07 µM | [14] 11.1 µM | [15] 9.35 µM | [16] 5.35 µM | [17] 8.32 µM | [18] 6.18 µM | [19] 5.58 µM

C=CCOC(Cn1ccnc1)c1ccc(Cl)cc1Cl (configuration not stated)
active: [1] 27 µM | [10] 30 µM | [14] 13.9 µM | [15] 5.07 µM
not listed: [19]
inactive: all other assays above

S=C([S-])NCCNC(=S)[S-].[Mn+2]
active: [1] 30.7 µM | [4] 29.1 µM | [5] 0.149 µM | [7] 8.5 µM | [8] 25.8 µM | [11] 32.4 µM | [12] 4.73 µM | [14] 16.4 µM | [15] 27.4 µM
inactive: [2] | [3] | [6] | [9] | [10] | [16] | [17] | [18]

O=C(O)C1(C(=O)Nc2ccc(Cl)cc2Cl)CC1
active: [4] 24.5 µM
not listed: [19]
inactive: all other assays above

Cc1nn(C)c(Oc2ccccc2)c1C=NOCc1ccc(C(=O)OC(C)(C)C)cc1
inactive: [2] | [3] | [6] | [10] | [11] | [16] | [17] | [18]
active: [1] 27.9 µM | [4] 4.21 µM | [5] 3.95 µM | [7] 6.94 µM | [8] 18.8 µM | [9] 15.4 µM | [12] 34.5 µM | [13] 13.9 µM | [14] 24.2 µM | [15] 13 µM

CCC(C)OC(=O)N1CCCCC1CCO (configuration not stated)
not listed: [19]
inactive: all other assays above

CCCN(CCC)c1c([N+](=O)[O-])cc(C(F)(F)F)c(N)c1[N+](=O)[O-]
active: [1] 31.3 µM | [4] 31.4 µM | [7] 26.7 µM | [8] 27.9 µM | [9] 33.3 µM | [10] 30.2 µM | [11] 35.9 µM | [12] 35.5 µM | [13] 26.9 µM | [14] 20 µM | [15] 34.7 µM | [16] 31.3 µM | [17] 31.3 µM | [18] 30.6 µM
inactive: [2] | [3] | [5] | [6]

COc1c(Cl)ccc(Cl)c1C(=O)O
not listed: [19]
inactive: all other assays above

CCCOC(=O)c1ccc(C(=O)OCCC)nc1
not listed: [19]
inactive: all other assays above
